# Measurements from the supplement of paper PMC10849652.
# Targets with a hit are over-represented here; the source holds about 8,800 in all. About 0.5% of all pairs of compound and target were hits. A number with no mark means an inactive call.
# Legend:
# Assay in all cases: log2 fold change, soluble protein after heating vs DMSO (PISA); higher = thermal stabilisation; K562 lysate, 10 uM; active = over 0.2 and 3.5 SD of the protein, either way, in both replicates (recomputed)
# lapatinib = compound: CS(=O)(=O)CCNCc1ccc(-c2ccc3ncnc(Nc4ccc(OCc5cccc(F)c5)c(Cl)c4)c3c2)o1 [lapatinib]
# Procedure, shortened: (§1)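 Pellets of K562 cells were dounce-homogenised in PBS pH 7.4 with 1 mM MgCl2, and the crude extract was held at 1 mg/mL protein for a 30 min treatment with 10 μM compound. Aliquots were heated for 3 min over 48°C-58°C and pooled before NP-40 was added to 0.5% at 4°C. The supernatant from 21,000xg for 90 min was quantified by TMTpro 16plex LC-MS/MS with channel sums equalised. Values are reported from duplicates as log-two fold change in thermal stability relative to solvent controls.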
# pictilisib = compound: CS(=O)(=O)N1CCN(Cc2cc3nc(-c4cccc5[nH]ncc45)nc(N4CCOCC4)c3s2)CC1 [pictilisib]
# Procedure, shortened: as §1
# crizotinib = compound: C[C@@H](Oc1cc(-c2cnn(C3CCNCC3)c2)cnc1N)c1c(Cl)ccc(F)c1Cl [crizotinib]
# Procedure, shortened: as §1
# [1] = compound: C[C@H](C1=CC=C(C=C1)C(=O)NC2=C3C=CNC3=NC=C2)N
# Procedure, shortened: as §1
# duvelisib = compound: C[C@H](Nc1ncnc2nc[nH]c12)c1cc2cccc(Cl)c2c(=O)n1-c1ccccc1 [duvelisib]
# Procedure, shortened: as §1
# gandotinib = compound: Cc1cc(Nc2cc(CN3CCOCC3)c3nc(C)c(Cc4ccc(Cl)cc4F)n3n2)n[nH]1 [gandotinib]
# Procedure, shortened: as §1
# tozasertib = compound: Cc1cc(Nc2cc(N3CCN(C)CC3)nc(Sc3ccc(NC(=O)C4CC4)cc3)n2)n[nH]1 [tozasertib]
# Procedure, shortened: as §1
# doramapimod = compound: Cc1ccc(-n2nc(C(C)(C)C)cc2NC(=O)Nc2ccc(OCCN3CCOCC3)c3ccccc23)cc1 [doramapimod]
# Procedure, shortened: as §1
# bafetinib = compound: Cc1ccc(NC(=O)c2ccc(CN3CC[C@H](N(C)C)C3)c(C(F)(F)F)c2)cc1Nc1nccc(-c2cncnc2)n1 [bafetinib]
# Procedure, shortened: as §1
# [2] = compound: Cc1cccc(CC(=O)N2CCc3c2ccc(-c2cn(C)c4ncnc(N)c24)c3F)n1
# Procedure, shortened: as §1
# nilotinib = compound: Cc1cn(-c2cc(NC(=O)c3ccc(C)c(Nc4nccc(-c5cccnc5)n4)c3)cc(C(F)(F)F)c2)cn1 [nilotinib]
# Procedure, shortened: as §1
# [3] = compound: Cc1nc(Nc2n[nH]c3c2CN(C(=O)N[C@H](CN(C)C)c2ccccc2)C3(C)C)c2sccc2n1
# Procedure, shortened: as §1
# dasatinib = compound: Cc1nc(Nc2ncc(C(=O)Nc3c(C)cccc3Cl)s2)cc(N2CCN(CCO)CC2)n1 [dasatinib]
# Procedure, shortened: as §1
# [4] = compound: Cc1ncc(-c2ccnc(Nc3ccc(S(C)(=O)=O)cc3)n2)n1C(C)C
# Procedure, shortened: as §1
# [5] = compound: Cn1cc(-c2ccc3c(c2)CCN3C(=O)Cc2cccc(C(F)(F)F)c2)c2c(N)ncnc21
# Procedure, shortened: as §1
# quisinostat = compound: Cn1cc(CNCC2CCN(c3ncc(C(=O)NO)cn3)CC2)c2ccccc21 [quisinostat]
# Procedure, shortened: as §1
# tipifarnib = compound: Cn1cncc1[C@@](N)(c1ccc(Cl)cc1)c1ccc2c(c1)c(-c1cccc(Cl)c1)cc(=O)n2C [tipifarnib]
# Procedure, shortened: as §1
# [6] = compound: NC(=O)Nc1cc(-c2cccc(F)c2)sc1C(=O)N[C@H]1CCCNC1
# Procedure, shortened: as §1
# [7] = compound: NC(=O)c1cnc(N[C@@H]2CCCC[C@@H]2N)nc1Nc1cccc(-n2nccn2)c1
# Procedure, shortened: as §1
# [8] = compound: NC1(c2ccc(-c3nc4ccn5c(=O)[nH]nc5c4cc3-c3ccccc3)cc2)CCC1
# Procedure, shortened: as §1
# Sequence of UniProt Q12983 (Q12983 whole entry, looked up): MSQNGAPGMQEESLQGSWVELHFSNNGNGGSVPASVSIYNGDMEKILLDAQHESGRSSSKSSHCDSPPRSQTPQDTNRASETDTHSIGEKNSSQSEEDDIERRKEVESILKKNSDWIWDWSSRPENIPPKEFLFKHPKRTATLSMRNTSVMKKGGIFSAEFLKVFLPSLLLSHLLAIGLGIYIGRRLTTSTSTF
# Sequence of UniProt Q13315 (Q13315 whole entry, looked up): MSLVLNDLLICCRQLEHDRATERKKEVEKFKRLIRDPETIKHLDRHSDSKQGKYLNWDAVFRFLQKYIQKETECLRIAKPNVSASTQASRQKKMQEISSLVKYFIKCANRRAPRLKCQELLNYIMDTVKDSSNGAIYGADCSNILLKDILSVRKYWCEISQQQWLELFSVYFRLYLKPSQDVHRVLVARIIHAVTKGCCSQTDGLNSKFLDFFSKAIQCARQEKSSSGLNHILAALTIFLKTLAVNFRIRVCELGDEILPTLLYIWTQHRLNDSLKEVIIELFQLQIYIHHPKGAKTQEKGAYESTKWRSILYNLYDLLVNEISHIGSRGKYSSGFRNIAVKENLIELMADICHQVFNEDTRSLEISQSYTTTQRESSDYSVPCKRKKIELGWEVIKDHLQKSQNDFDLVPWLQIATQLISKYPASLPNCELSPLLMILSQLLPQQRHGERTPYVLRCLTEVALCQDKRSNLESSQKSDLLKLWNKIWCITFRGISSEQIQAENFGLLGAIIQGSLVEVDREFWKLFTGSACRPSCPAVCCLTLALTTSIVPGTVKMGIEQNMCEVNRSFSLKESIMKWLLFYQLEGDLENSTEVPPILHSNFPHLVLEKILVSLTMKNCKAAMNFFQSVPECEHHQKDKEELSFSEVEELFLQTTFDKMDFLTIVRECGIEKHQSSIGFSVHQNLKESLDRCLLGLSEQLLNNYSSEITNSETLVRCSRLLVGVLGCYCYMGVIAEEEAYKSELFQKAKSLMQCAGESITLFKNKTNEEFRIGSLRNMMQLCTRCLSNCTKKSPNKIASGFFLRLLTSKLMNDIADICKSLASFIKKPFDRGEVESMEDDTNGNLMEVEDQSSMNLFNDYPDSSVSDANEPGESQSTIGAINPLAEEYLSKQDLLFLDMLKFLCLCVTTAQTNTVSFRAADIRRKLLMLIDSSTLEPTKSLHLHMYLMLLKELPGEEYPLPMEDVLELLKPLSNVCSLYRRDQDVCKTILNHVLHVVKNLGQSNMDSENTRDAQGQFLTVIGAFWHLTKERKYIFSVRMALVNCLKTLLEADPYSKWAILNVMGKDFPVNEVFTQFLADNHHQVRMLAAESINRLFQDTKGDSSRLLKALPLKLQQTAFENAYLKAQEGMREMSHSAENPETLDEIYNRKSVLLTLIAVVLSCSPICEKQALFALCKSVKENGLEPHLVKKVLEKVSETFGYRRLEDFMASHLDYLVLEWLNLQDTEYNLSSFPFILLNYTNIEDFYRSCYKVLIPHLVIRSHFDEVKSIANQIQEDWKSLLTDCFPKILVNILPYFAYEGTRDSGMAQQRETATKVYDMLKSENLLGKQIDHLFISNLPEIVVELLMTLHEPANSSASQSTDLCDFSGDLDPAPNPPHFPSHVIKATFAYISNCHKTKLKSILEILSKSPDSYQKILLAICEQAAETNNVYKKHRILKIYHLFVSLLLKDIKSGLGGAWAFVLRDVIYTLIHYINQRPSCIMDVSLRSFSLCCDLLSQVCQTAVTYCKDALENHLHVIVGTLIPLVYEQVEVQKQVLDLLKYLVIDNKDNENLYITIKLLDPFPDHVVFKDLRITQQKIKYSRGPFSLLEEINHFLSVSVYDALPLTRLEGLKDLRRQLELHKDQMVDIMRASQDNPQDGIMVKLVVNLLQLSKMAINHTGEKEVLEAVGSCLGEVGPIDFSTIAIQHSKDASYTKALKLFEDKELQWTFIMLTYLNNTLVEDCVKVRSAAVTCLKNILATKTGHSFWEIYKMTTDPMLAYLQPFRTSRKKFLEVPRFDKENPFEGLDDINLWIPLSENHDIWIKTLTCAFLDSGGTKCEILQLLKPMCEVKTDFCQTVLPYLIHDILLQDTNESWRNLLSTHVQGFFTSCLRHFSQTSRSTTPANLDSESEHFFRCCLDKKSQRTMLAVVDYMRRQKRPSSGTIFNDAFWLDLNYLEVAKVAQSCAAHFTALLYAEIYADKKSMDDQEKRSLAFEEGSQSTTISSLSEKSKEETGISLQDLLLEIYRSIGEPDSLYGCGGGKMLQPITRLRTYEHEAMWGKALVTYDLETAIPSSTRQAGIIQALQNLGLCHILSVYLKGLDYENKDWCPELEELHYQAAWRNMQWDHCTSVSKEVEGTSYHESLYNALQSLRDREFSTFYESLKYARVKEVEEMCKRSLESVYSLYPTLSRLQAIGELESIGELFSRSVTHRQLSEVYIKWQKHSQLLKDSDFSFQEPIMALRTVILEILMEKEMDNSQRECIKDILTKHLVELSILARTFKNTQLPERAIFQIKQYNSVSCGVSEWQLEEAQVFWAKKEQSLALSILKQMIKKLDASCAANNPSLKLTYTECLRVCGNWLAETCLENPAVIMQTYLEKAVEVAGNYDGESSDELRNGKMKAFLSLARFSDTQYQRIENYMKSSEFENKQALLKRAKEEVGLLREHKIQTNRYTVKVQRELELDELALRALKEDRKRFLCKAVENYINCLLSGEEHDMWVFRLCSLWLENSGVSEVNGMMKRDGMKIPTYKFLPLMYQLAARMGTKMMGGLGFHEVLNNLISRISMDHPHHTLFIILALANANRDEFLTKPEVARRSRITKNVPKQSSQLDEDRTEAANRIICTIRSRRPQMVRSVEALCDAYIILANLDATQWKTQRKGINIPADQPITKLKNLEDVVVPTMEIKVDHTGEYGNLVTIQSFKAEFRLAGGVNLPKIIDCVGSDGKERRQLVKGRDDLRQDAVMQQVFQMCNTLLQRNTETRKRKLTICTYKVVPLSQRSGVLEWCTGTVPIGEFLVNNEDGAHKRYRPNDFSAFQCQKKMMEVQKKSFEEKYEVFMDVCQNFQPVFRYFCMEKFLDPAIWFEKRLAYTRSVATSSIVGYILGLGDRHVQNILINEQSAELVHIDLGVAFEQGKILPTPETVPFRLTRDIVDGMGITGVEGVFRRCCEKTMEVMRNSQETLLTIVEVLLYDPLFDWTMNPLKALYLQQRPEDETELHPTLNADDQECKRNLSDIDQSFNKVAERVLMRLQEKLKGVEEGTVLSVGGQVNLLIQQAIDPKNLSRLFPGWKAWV
# Sequence of UniProt Q5VT25 (Q5VT25 whole entry, looked up): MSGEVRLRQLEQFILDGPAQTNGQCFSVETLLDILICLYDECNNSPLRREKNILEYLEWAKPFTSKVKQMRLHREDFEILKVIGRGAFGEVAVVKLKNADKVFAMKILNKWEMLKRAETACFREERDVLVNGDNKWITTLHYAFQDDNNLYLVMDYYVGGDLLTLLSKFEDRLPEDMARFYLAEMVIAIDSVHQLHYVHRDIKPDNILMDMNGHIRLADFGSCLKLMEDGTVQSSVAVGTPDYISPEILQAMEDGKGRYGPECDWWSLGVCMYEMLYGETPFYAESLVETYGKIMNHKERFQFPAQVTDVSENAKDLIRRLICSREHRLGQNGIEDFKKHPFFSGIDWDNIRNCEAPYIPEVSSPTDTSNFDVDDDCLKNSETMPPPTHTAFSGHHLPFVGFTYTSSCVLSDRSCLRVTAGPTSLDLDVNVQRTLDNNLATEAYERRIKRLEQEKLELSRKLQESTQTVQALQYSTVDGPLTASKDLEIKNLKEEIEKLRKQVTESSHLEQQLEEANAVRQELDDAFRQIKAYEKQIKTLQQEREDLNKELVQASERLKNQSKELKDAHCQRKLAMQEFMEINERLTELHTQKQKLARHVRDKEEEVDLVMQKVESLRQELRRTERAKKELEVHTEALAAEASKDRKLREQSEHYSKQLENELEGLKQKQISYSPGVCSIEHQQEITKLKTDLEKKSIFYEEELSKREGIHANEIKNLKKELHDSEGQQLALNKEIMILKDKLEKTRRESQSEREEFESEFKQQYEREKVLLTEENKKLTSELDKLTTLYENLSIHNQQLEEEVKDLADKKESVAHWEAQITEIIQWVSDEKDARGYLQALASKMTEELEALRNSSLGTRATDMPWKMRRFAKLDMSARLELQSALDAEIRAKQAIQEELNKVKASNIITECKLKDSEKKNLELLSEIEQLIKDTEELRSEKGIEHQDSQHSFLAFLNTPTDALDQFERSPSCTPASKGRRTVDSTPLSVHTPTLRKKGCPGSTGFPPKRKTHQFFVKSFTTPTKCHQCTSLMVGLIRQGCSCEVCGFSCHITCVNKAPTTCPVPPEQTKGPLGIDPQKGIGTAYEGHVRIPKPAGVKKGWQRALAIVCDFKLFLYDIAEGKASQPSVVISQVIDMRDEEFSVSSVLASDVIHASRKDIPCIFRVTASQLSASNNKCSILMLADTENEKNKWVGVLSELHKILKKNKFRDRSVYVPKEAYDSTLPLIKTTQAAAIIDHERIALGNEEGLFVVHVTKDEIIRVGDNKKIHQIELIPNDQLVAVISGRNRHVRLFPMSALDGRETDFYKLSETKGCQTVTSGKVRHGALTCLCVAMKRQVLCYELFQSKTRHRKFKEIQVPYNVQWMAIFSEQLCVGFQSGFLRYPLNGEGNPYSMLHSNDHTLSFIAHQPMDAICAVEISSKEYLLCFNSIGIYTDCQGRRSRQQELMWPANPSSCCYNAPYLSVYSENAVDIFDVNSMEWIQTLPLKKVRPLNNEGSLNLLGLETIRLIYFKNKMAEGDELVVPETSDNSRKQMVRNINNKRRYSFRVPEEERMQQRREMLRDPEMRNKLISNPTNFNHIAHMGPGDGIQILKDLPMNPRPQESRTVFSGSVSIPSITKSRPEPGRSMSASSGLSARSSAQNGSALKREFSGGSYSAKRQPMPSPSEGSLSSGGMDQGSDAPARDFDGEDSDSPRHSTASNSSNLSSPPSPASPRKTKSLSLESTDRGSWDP
Target,log2 fold change (lapatinib),log2 fold change (pictilisib),log2 fold change (crizotinib),log2 fold change [1],log2 fold change (duvelisib),log2 fold change (gandotinib),log2 fold change (tozasertib),log2 fold change (doramapimod),log2 fold change (bafetinib),log2 fold change [2],log2 fold change (nilotinib),log2 fold change [3],log2 fold change (dasatinib),log2 fold change [4],log2 fold change [5],log2 fold change (quisinostat),log2 fold change (tipifarnib),log2 fold change [6],log2 fold change [7],log2 fold change [8]
CDKN1C (UniProt P49918),0.027,-0.033,0.105,-0.025,-0.035,-0.046,-0.095,-0.045,0.049,0.071,-0.054,-0.035,0.083,0.094,0.055,0.091,0.037,-0.091,-0.101,0.04
CDK5 (UniProt Q00535),-0.094,0.095,-0.031,-0.024,0.03,0.451,0.014,0.423,-0.008,-0.023,-0.013,0.23,0.022,0.541 (active),0.019,-0.132,0.003,0.044,0.05,-0.112
CENPQ (UniProt Q7L2Z9),0.101,0.015,-0.028,-0.226,-0.027,0.071,-0.196,0.001,0.017,-0.013,-0.025,0.044,0,-0.036,-0.015,0.07,-0.076,0.047,0.164,-0.107
CALB2 (UniProt P22676),0.009,-0.07,0.01,-0.041,0.031,0.092,0.056,0.003,0.082,-0.007,0.098,-0.085,-0.037,0.056,0.016,0.091,-0.079,-0.006,-0.004,0.046
CARS isoform 3 (UniProt P49589),-0.006,-0.006,0.019,0.003,-0.015,-0.045,0.014,0.014,-0.008,-0.011,-0.019,-0.007,-0.024,-0.007,0.012,0.048,0.007,0.004,0.001,-0.01
CDK13 (UniProt Q14004),-0.077,0.108,0.08,0.025,-0.006,-0.1,0.027,0.002,0.101,-0.046,-0.081,0,0.004,-0.051,0.005,0.068,0.032,-0.039,0.033,0.131
CDC42BPA isoform 6 (UniProt Q5VT25),-0.029,-0.041,-0.061,0.024,-0.007,-0.05,0.032,0.075,-0.056,0.03,-0.01,0.003,0.012,0.013,0.048,0.025,0,0.004,-0.002,0.024
CCDC32 isoform 2 (UniProt Q9BV29),0.04,0.02,-0.021,-0.195,0.024,0.025,0.062,0.007,-0.087,0.085,-0.009,0.024,0.021,0.105,-0.001,-0.05,0.076,-0.028,-0.05,-0.03
BTAF1 (UniProt O14981),0.015,-0.043,-0.041,-0.137,0.011,-0.004,0,0.046,-0.056,0.093,-0.005,0.018,-0.028,0.007,0.008,-0.015,-0.011,0.033,0.016,0.004
CCDC51 (UniProt Q96ER9),-0.038,-0.055,-0.01,0.259 (active),-0.034,-0.217 (active),0.007,-0.053,-0.106,-0.232,-0.037,-0.049,-0.016,0.035,-0.014,0.017,-0.082,0.02,-0.015,-0.04
BNIP3 (UniProt Q12983),-0.031,0.049,-0.054,-0.371 (active),-0.166,0.107,-0.046,-0.016,0.023,0.14,0.037,-0.077,0.014,-0.002,-0.02,-0.219,0.05,0.061,-0.018,-0.007
ATE1 isoform 2 (UniProt O95260),0.021,-0.058,0.024,-0.089,-0.051,0.076,-0.003,-0.071,-0.093,0.029,-0.099,-0.006,0.069,-0.032,0.017,-0.014,0.025,0.034,-0.002,0.014
ATG13 isoform 2 (UniProt O75143),0.018,0.014,-0.022,-0.271 (active),0.016,0.172,0.05,0.049,-0.123,0.137,-0.034,0.036,0.002,0.028,-0.069,-0.052,-0.018,0.059,0,-0.014
CDC42EP4 (UniProt Q9H3Q1),0.031,0.029,-0.017,-0.047,-0.029,0.223 (active),-0.017,0.157,-0.027,0.102,0.061,-0.043,0.039,-0.026,-0.028,-0.045,0.006,-0.02,-0.025,0.02
BUD23 isoform 3 (UniProt O43709),0.052,-0.017,0.07,-0.305 (active),0.025,0.136,-0.073,-0.035,-0.088,0.152,-0.003,-0.008,0.035,-0.084,0.035,0.009,0.015,0.035,-0.076,-0.017
ATM (UniProt Q13315),-0.018,-0.055,-0.045,-0.112,-0.035,0.014,-0.04,0.051,-0.01,0.08,-0.019,-0.019,-0.071,0.084,0.038,0.039,0.009,0.009,0.039,0.008
